# Reference: PubChem BioAssay (NCI)
# Values joined by “and” are separate entries in the source; they are usually repeats but may differ in a detail not shown here. Equal entries are not always repeated. About 79,000 compounds went through this panel and 15% of them were active in at least one assay; those are over-represented in the sample as a whole. A structure can be active in one record and inactive in another. Active and inactive are the calls of the source. Rule as the data show it: active = growth inhibition above about 70%; inactive = the rest.
# What was measured:
# [1] = NCI Yeast Anticancer Drug Screen. Data for the rad50 strain (AID 155);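 also: 0% = growth of vehicle-only cultures of the same strain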; settings: S. cerevisiae rad50 strain growth inhibition, stronger effect = higher value
# Method in brief: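 Vehicle-treated cultures provide the reference for the growth inhibition reported for compound-exposed, repair-deficient yeast.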
# [2] = NCI Yeast Anticancer Drug Screen. Data for the mec2-1 strain (AID 157); settings: S. cerevisiae mec2-1 strain, stronger effect = higher value
# Method in brief: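 Strain: mec2-1 (DNA repair/cell cycle alteration). Compound exposure, then growth measured; inhibition expressed relative to vehicle.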
# [3] = NCI Yeast Anticancer Drug Screen. Data for the sgs1 mgt1 strain (AID 161);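 also: 0% = growth of cultures given vehicle only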; settings: S. cerevisiae sgs1 mgt1 strain, stronger effect = higher value
# Method in brief: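 Mutant yeast exposed to compound; growth scored against vehicle-only wells.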
# [4] = NCI Yeast Anticancer Drug Screen. Data for the cln2 rad14 strain (AID 165);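 also: 0% = growth equal to vehicle treated cultures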; settings: S. cerevisiae cln2 rad14 strain, stronger effect = higher value
# Method in brief: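 Compounds are applied to the cln2 rad14 yeast strain, and growth is then compared with that of vehicle-treated cultures to give inhibition.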
# [5] = NCI Yeast Anticancer Drug Screen. Data for the bub3 strain (AID 167); settings: S. cerevisiae bub3 mutant strain, stronger effect = higher value
# Method in brief: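 Mutant yeast screening strain plus compound; vehicle-treated cultures serve as the 0% inhibition reference.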
# [6] = NCI Yeast Anticancer Drug Screen. Data for the mlh1 rad18 strain (AID 175); settings: S. cerevisiae mlh1 rad18 strain growth inhibition, stronger effect = higher value
# Method in brief: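 Read-out is yeast growth inhibition, calculated against vehicle-only controls. The compound was applied to a strain engineered with DNA damage repair alterations.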
# [7] = at 5.0 µM (retest, dose inferred, filed as 0.5)
# [8] = at 50.0 µM (retest, dose inferred, filed as 5.0)
SMILES,"growth inhibition [1, 7]","growth inhibition [1, 8]",growth inhibition ([1]; at 50.0 µM),"growth inhibition [2, 7]","growth inhibition [2, 8]",growth inhibition ([2]; at 50.0 µM),"growth inhibition [3, 7]","growth inhibition [3, 8]",growth inhibition ([3]; at 50.0 µM),"growth inhibition [4, 7]","growth inhibition [4, 8]",growth inhibition ([4]; at 50.0 µM),"growth inhibition [5, 7]","growth inhibition [5, 8]",growth inhibition ([5]; at 50.0 µM),"growth inhibition [6, 7]","growth inhibition [6, 8]",growth inhibition ([6]; at 50.0 µM)
N#CCCC(CCC#N)(CCC#N)C(=O)c1ccccc1,10% (inactive),4% (inactive),11.6% (inactive) and 20.9% (inactive),-15% (inactive),-6% (inactive),15.8% (inactive) and -3.15% (inactive),7% (inactive),8% (inactive),33.2% (inactive) and -28.8% (inactive),4% (inactive),14% (inactive),26.1% (inactive) and 18.9% (inactive),10% (inactive),23% (inactive),18.1% (inactive) and 7.55% (inactive),20% (inactive),12% (inactive),20.2% (inactive) and 26.8% (inactive)
O=[N+]([O-])C1=C(c2ccccc2)SC=C(c2ccccc2)S1,6% (inactive) and -1% (inactive),13% (inactive) and -6% (inactive),24% (inactive) and 71.5% (active),-6% (inactive) and 10% (inactive),-3% (inactive) and 1% (inactive),13.4% (inactive) and 82.9% (active),3% (inactive) and 22% (inactive),-1% (inactive) and -5% (inactive),31.6% (inactive) and 84.7% (active),18% (inactive) and 1% (inactive),64% (inactive) and -4% (inactive),54.9% (inactive) and 89.1% (active),48% (inactive) and 50% (inactive),80% (active) and 28% (inactive),12.4% (inactive) and 84.8% (active),-9% (inactive) and 17% (inactive),-10% (inactive) and -3% (inactive),57.5% (inactive) and 85.9% (active)
O=C1NS(=O)(=O)c2ccccc21,-9% (inactive),-81% (inactive),23.3% (inactive) and 33% (inactive),-30% (inactive),-32% (inactive),13.6% (inactive) and -8.5% (inactive),-11% (inactive),-43% (inactive),-12.1% (inactive) and 24.2% (inactive),-2% (inactive),-17% (inactive),47.5% (inactive) and 29.4% (inactive),-29% (inactive),-122% (inactive),30.9% (inactive) and 50.3% (inactive),-6% (inactive),-43% (inactive),-19.4% (inactive) and 20.9% (inactive)
O=S(=O)(O)c1ccc(NN(c2c(O)ccc3ccccc23)S(=O)(=O)O)cc1,-12% (inactive),1% (inactive),18.2% (inactive),-5% (inactive),-11% (inactive),-3.1% (inactive),-16% (inactive),-12% (inactive),-19.7% (inactive),-17% (inactive),-84% (inactive),43.9% (inactive),-9% (inactive),-10% (inactive),-29.8% (inactive),-12% (inactive),-19% (inactive),15.1% (inactive)
O=C(OC(=Nc1ccccc1)N(c1ccccc1)c1ccccc1)c1ccccc1,5% (inactive),27% (inactive),13% (inactive) and 20.9% (inactive),5% (inactive),8% (inactive),3.75% (inactive) and 12.8% (inactive),-7% (inactive),40% (inactive),12.7% (inactive) and -15.7% (inactive),5% (inactive),21% (inactive),17.8% (inactive) and -2.05% (inactive),17% (inactive),34% (inactive),5.4% (inactive) and -0.45% (inactive),9% (inactive),20% (inactive),1.95% (inactive) and 12.6% (inactive)
CC(=O)OC1COC(n2c(N)c(C#N)c(-c3ccccc3)c(C#N)c2=S)C(OC(C)=O)C1OC(C)=O (centres undefined),-10% (inactive) and 1% (inactive),3% (inactive) and 74% (active),25.8% (inactive) and 46% (inactive),-12% (inactive) and 1% (inactive),3% (inactive) and 57% (inactive),16.4% (inactive) and 40.7% (inactive),-7% (inactive) and 2% (inactive),16% (inactive) and 48% (inactive),73.2% (active) and 65% (inactive),-18% (inactive) and 1% (inactive),-17% (inactive) and 61% (inactive),-6.15% (inactive) and 14.3% (inactive),-11% (inactive) and 4% (inactive),-33% (inactive) and 79% (active),35.7% (inactive) and 4.05% (inactive),-7% (inactive) and -2% (inactive),8% (inactive) and 73% (active),62.9% (inactive) and 56.9% (inactive)
O=C(O)c1ccccc1C(=O)O,-3% (inactive),8% (inactive),-29.7% (inactive) and 15.6% (inactive),-3% (inactive),4% (inactive),-14.8% (inactive) and 5.1% (inactive),0% (inactive),7% (inactive),4.95% (inactive) and -23.6% (inactive),4% (inactive),7% (inactive),21.1% (inactive) and 54.1% (inactive),2% (inactive),-6% (inactive),-7.45% (inactive) and -11.4% (inactive),-2% (inactive),7% (inactive),-5.8% (inactive) and 7% (inactive)
COc1ccc(COc2ccc(C(=O)CCN3CCOCC3)cc2)cc1,47% (inactive),62% (inactive),96.8% (active),38% (inactive),80% (active),96.5% (active),61% (inactive),87% (active),97% (active),40% (inactive),46% (inactive),93.8% (active),51% (inactive),80% (active),97.4% (active),51% (inactive),77% (active),96.8% (active)
